Pf apPOL inh = Pf-apPOL DNA polymerase inhibition; Recombinant Pf-apPOL, molecular beacon fluorescence, 1.5 h; inhibition, % at 10 µM; 0.25% of 210,000 active; AID 1794808
mHTT CaM bind = disrupts binding of mutant huntingtin to calmodulin; AlphaScreen His-mHTT/GST-CaM binding, luminescence; inhibition, % at 15 µM; 3.6% of 190,000 active; AID 1671202;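 also: 0% = both proteins with DMSO and 100% = one protein alone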
* marks the source's active call; other numbers are inactive results; . = not tested or not shown. This excerpt belongs to a sample that is enriched for hits. Rule as the data show it: active = inhibition above about 50%; inactive = the rest.

SMILES	Pf apPOL inh	mHTT CaM bind
COc1cc2c(cc1OC)C(C(=O)N1CCCC(C)C1)C(c1ccc(SC)cc1)N(C)C2=O (centres undefined)	-6	15
Cc1cc(=O)n2ccc(CN3CCCCC3)c(O)c2n1	1	92*
CC1CCN(c2ccc(CNC(=O)C3CCCN(c4nnc5ccccn45)C3)cc2)CC1 (centres undefined)	0	32
O=[N+]([O-])c1cc2cccnc2c2ncccc12	.	100*
OCCCn1c(-c2ccc(F)cc2)csc1=Nc1ccc(F)cc1	-3	59*
O=C(C1CCCN(Cc2nc(-c3cccnc3)no2)C1)N1CCc2ccccc21 (centres undefined)	-9	0
CC(C)CC(=O)NC(c1ccc2c(c1)OCO2)c1ccc2cccnc2c1O (centres undefined)	-4	100*
Cc1ccc(-n2nc(C)c3c2OC(N)=C(C#N)C3c2ccco2)cc1 (centres undefined)	-3	60*
OCCNc1nc(NN2CCOCC2)nc2c1cnn2-c1ccc(Cl)cc1	0	5
CN(C)c1ccc(CN2CCc3nc(Nc4ccc5c(c4)OCO5)ncc3C2)cc1	0	40
COc1ccccc1N/C(C)=C/C(=O)c1ccccc1	-4	22
O=C(Cn1cnc([N+](=O)[O-])c1)Nc1cc(Oc2cccnc2)cc([N+](=O)[O-])c1	2	7
C=C(C)COc1ccc2c(c1)OC(=Cc1cccc(OC)c1)C2=O	-7	73*
CCOc1ccc(-c2cc3n(n2)CCCN(C(=O)c2ccncc2)C3)cc1	-2	5
Cc1cc[n+](C2C(c3ccc([N+](=O)[O-])cc3)C(C#N)=C(S)NC2(O)C2CC2)cc1 (centres undefined)	-2	58*
CSc1nnc2c(n1)OC(c1cccs1)Nc1ccccc1-2 (centres undefined)	-2	6
CCCCOc1ccc(CNc2ccc3c(c2)OCO3)cc1	0	92*
COc1ccccc1NC(=O)N1CCC2(CC1)Nc1ccccc1-n1cccc12	-6	35
NC(=O)c1ccc(-c2nnc(Nc3ccc(C(=O)Nc4ccccc4)cc3)c3ccccc23)cc1	-7	87*
COc1cc(C=O)cc(OC)c1OC(F)F	-4	-4
NS(=O)(=O)c1ccc2c(c1)C1C=CCC1C(c1ccc(Br)cc1)N2 (centres undefined)	3	84*
NNC(=O)c1cc(-c2ccc([N+](=O)[O-])cc2)nc2ccccc12	-3	8
Cc1ccc(C2=N/C(=C\c3cccc(Br)c3)C(=O)O2)cc1[N+](=O)[O-]	6	51*
Cc1ccc(C2=NC3(CCN(C)CC3)NC(c3cc(Br)ccc3O)C2)cc1 (centres undefined)	-3	26
O=C(Cc1nc(-c2ccccn2)n[nH]1)Nc1cccc(Cl)c1	-12	99*
SMILES	Pf apPOL inh	mHTT CaM bind
Cc1cccc(Nc2nccc(C3CCCN(C(=O)c4ccoc4)C3)n2)c1 (centres undefined)	1	29
Cc1cccc(OCc2noc(-c3cccc(F)c3)n2)c1	2	-33
CNC(=O)N1CCCC(c2cccc(C(=O)N3CCN(c4ccccc4)CC3)c2)C1 (centres undefined)	-7	-1
CCOc1ccc2c(c1)OC(=Cc1cccc(OC)c1OC)C2=O	-10	0
O=C(NCCc1csc(C2CCCN(C(=O)c3ccc4ccccc4n3)C2)n1)C1CCC1 (centres undefined)	-5	0
O=C(NCc1cccnc1)c1cccc(CN2C(=O)CSc3ccccc32)c1	3	92*
Cn1c(C2CCN(C(=O)c3ccc(F)cc3F)C2)nc2ccncc21 (centres undefined)	-9	-2
O=C(NC1CCCCC1)N1CCN(c2ccc3nnc(-c4ccco4)n3n2)CC1	-1	-5
O=C1NC(=Nc2ccccc2Cl)S/C1=C/c1ccc([N+](=O)[O-])o1	10	60*
COc1ccccc1CN1Cc2cccc3c2[C@@H](CC1=O)[C@H](O)[C@H](O)C3	-3	-2
Cc1c(Cl)cccc1N1CCC(C(=O)N2CCCC2)C1=O (centres undefined)	-6	1
CCOc1cc(/C=C2/C=C(c3ccc(C)cc3)OC2=O)ccc1O	8	55*
CCn1c(-c2ccccc2)c(C)sc1=Nc1cccc([N+](=O)[O-])c1	3	57*
O=c1c(-c2ccccc2)c1-c1ccccc1	-14	.
O=S(=O)(N(Cc1ccccc1)[C@H](CO)Cc1ccccc1)N(Cc1ccccc1)[C@H](CO)Cc1ccccc1	-2	0
CCn1c(C2CCN(S(=O)(=O)c3cc(F)cc(F)c3)C2)nc2ccncc21 (centres undefined)	-3	2
O=C(NCCN1CCC(Cc2ccccc2)CC1)c1ccc2c(c1)NC(=O)C1CCCCN21 (centres undefined)	2	97*
CCS(CC)=NS(=O)(=O)c1ccc([N+](=O)[O-])cc1	-6	.
Cc1nccn1CC(=O)N1CCCC(OCc2nc(C(C)C)no2)C1 (centres undefined)	-2	-7
CC(=O)Nc1cc(C(=O)NCCN2CCCCC2)c2ccc(C)nc2c1	24	6
CCSc1nnc2c(n1)OC(c1ccccn1)Nc1ccccc1-2 (centres undefined)	93*	3
COCCNc1oc2c(c1-c1cc(OC)c(OC)c(OC)c1)c(=O)oc1c(C)cccc12	-3	1
COc1ccc2oc(=O)c(C(=O)Nc3cccc(C(F)(F)F)c3)cc2c1	-3	-2
O=C(Nc1ccc(C(F)(F)F)cc1)O[C@@H]1C[C@H]2C[C@@H]1[C@H]1CCCCN1C2	-9	73*
CCOc1ccc(C(=O)Nc2ccccc2C(C)C)cc1	-1	-4
SMILES	Pf apPOL inh	mHTT CaM bind
Cn1c(C2CCN(C(=O)NCc3ccccc3)C2)nc2cccnc21 (centres undefined)	-2	1
CC(=O)C1=C(C)NC(SCC(=O)c2cccc([N+](=O)[O-])c2)=C(C#N)C1c1ccc(Cl)cc1 (centres undefined)	4	56*
Cc1ccc(C(=O)O)cc1N=Cc1cc([N+](=O)[O-])cc([N+](=O)[O-])c1O	-4	-3
COc1cccc(C2=NN(C(=O)CN3CCOCC3)C(c3ccccc3F)C2)c1 (centres undefined)	0	29
O=C(C(Cc1ccc([N+](=O)[O-])cc1)N1C(=O)c2ccccc2C1=O)N1CCOCC1 (centres undefined)	-6	-3
COc1ccc(C(CC(=O)N2CCCCC2)c2c(OC)cc(OC)c3ccc(=O)oc23)cc1 (centres undefined)	-4	34
COc1cc2c(cc1[N+](=O)[O-])CCCC2	-1	-8
O=[N+]([O-])c1ccc(N2CCCC2)cc1N1CCN(c2ccccc2)CC1	-1	4
CC(=NCCN1CCOCC1)c1c(C(F)(F)F)[nH]n(-c2nc3ccccc3s2)c1=O	-1	2
Cc1ccc(NS(=O)(=O)c2ccc3c4c(cccc24)C(=O)N3)c(C)c1	-1	-27
COc1ccccc1/C=c1\sc2nc(=O)c(Cc3ccccc3)nn2c1=O	-1	2
c1cc(CNc2nc(-c3nonc3NC3CC3)no2)ccn1	.	-3
Cn1c(-c2ccc(S(=O)(=O)O)o2)nc2ccccc21	2	-3
CC1CCCN(CCCNC(=O)CC2CCN(S(=O)(=O)c3cccs3)CC2)C1 (centres undefined)	-4	-3
Cc1cccc(C2CCCN2C(=O)NCC(C)C)c1 (centres undefined)	6	-5
CCCNS(=O)(=O)c1ccc([N+](=O)[O-])cc1	-11	5
O=C(COc1ccc(Cl)cc1Cl)Nc1nnc(COc2ccccc2)o1	-260	97*
Cn1ccc(-c2ccccc2)n1	-4	-8
CC(=O)N(C)CC(=O)N1N=C(c2cccn2C)CC1c1ccc(Cl)cc1 (centres undefined)	0	65*
CCOc1ccc2ccccc2c1C(=O)NCC(O)C1CCCCC1 (centres undefined)	-3	-4
O=C(CN1C(=O)S/C(=C\c2c(Cl)cccc2Cl)C1=O)Nc1cc([N+](=O)[O-])ccc1O	-19	61*
